Where “and” joins values, the source holds several entries; their conditions need not be identical. Equal entries are not always repeated. Inconclusive results are not listed. Calls of active or inactive are those of the source. Calls follow the shape of the dose curve; as a rule, active = well fitted curve in the direction sought with a large enough effect; inconclusive = small, poorly fitted or top-dose-only effect, or another doubt; inactive = no such curve, though single readings can be large; an effect the other way counts as inactive or inconclusive.

Assay [1] is described as follows: qHTS Screen of the MIPE 4.0 Collection Against Ewings Sarcoma (RDES) (AID 1259252). Also: nearly all actives have a fitted effect of over 35% in size. Also: potency is read from the fitted curve at half-maximal effect. In a few lines:
(§1)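 Dose series incubated 48 h with cells in RPMI plus 5% FBS, glutamine and penicillin/streptomycin; cell viability then quantified via CellTiter-Glo.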

Assay [2] in a line: qHTS Screen of the MIPE 4.0 Collection Against Ewings Sarcoma (TC71) (AID 1259253). Also: nearly all actives have a fitted effect of over 40% in size. Also: potency is read from the fitted curve at half-maximal effect. In outline: as §1
Assay [3] is described as follows: qHTS Screen of the MIPE 4.0 Collection Against Ewings Sarcoma (EW8) (AID 1259255). Also: nearly all actives have a fitted effect of over 35% in size. Also: potency is read from the fitted curve at half-maximal effect. In a few lines: as §1
A short description of assay [4]: qHTS Screen of the MIPE 4.0 Collection Against Ewings Sarcoma (TC32) (AID 1259256). Also: nearly all actives have a fitted effect of over 45% in size. Also: potency is read from the fitted curve at half-maximal effect. In a few lines: as §1
Assay [5] is described as follows: NS1 protein of Zika virus - qHTS assay to identify small molecule inhibitors in human HEK 293 cells (AID 1347053). Also: nearly all actives have a fitted effect of over 55% in size. Also: potency is read from the fitted curve at half-maximal effect. In outline: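 TR-FRET signal from two anti-ZIKV NS1 antibodies quantified NS1 in HEK 293 cells 24 h after MR766 infection at MOI = 0.5; compounds were added 1 h before virus. Uninfected cells and infected cells defined the NS1 normalization range.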

The nature of assay [6]: P-glycoprotein substrates identified in KB-8-5-11 adenocarcinoma cell line, qHTS therapeutic library screen (AID 1346987). Also: nearly all actives have a fitted effect of over 65% in size. Also: potency is read from the fitted curve at half-maximal effect. In a few lines: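 Human cervical adenocarcinoma KB-8-5-11 cells, selected in colchicine to over-express P-gp and assayed without it, were exposed for 72 h to titrated compounds. An ATP-based luminescent viability signal gave AC50.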
A short description of assay [7]: qHTS assay to identify small molecule inhibitors of chordoma cells - UCH-2 (AID 1259356). Also: series mostly up to about 46 µM.
Assay [8] is described as follows: qHTS assay to identify small molecule inhibitors of chordoma cells - UCH-1 (AID 1259355). Also: nearly all actives have a fitted effect of over 55% in size. In a few lines:
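Screening used approved and investigational drugs in 15-point titration against 800 seeded cells per well. A fixed combination of auranofin with camptothecin, doxorubicin, rubitecan and topotecan followed compound addition, and growth was scored by CellTiter-Glo after 48hr.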

Assay [9] can be described thus: P-glycoprotein substrates identified in KB-3-1 adenocarcinoma cell line, qHTS therapeutic library screen (AID 1346986). Also: nearly all actives have a fitted effect of over 60% in size. In outline: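 Viability by CellTiter-Glo after 72 h compound exposure at 37 degree C, 5% CO2. Cytotoxic call: curve class -1.1 to -2.4, maximum response >50%, AC50 < 10 uM, compared across KB-3-1 and P-gp-overexpressing KB-8-5-11.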

For `CC(C)(C)c1cc(C(C)(C)C)c(NC(=O)c2c[nH]c3ccccc3c2=O)cc1O`, the Potency result in [1], in assay [2], in [3], in assay [4] and in assay [5] was “inactive” throughout.
In the case of `C=CC(=O)Nc1cccc(Oc2nc(Nc3ccc(N4CCN(C)CC4)cc3)ncc2Cl)c1`, the Potency in assay [1] is 2.35 µM (active); in assay [2] it was 14.8 µM (active); in [3], 2.64 µM (active); in assay [4] it was 2.64 µM (active); in assay [5], 13.2 µM (active).
Consider `CC1COC2(CCN(c3nc(=O)c4cc(C(F)(F)F)cc([N+](=O)[O-])c4s3)CC2)O1` (stereo not given), for which the Potency entry in assay [1], in assay [2], in [3], in [4], in assay [6] and in assay [5] was “inactive” each time.
Consider `NC(=O)c1c(OCc2c(F)cc(Br)cc2F)nsc1NC(=O)NCCCCN1CCCC1`, for which the Potency is 16.6 µM (active) in assay [1]; 18.7 µM (active) in assay [2]; 9.35 µM (active) in [3]; 14.8 µM (active) in assay [4]; 18.4 µM (active) in [6]. In addition, the Potency entry in [5] was “inactive”.
Consider `CN[C@H]1CCc2cc(OC)c(OC)c(OC)c2-c2ccc(OC)c(=O)cc21`, for which the Potency was 0.0033 µM (active) in assay [2]; 0.0019 µM (active) in [3]; 18.7 nM (active) and 1.16 µM (active) in assay [6]; 0.0083 µM (active) in assay [5]. Besides, in assay [4], the Potency result was “inactive”. The call in assay [7] was inactive.
As for `COc1cccc(Nc2c(C(N)=O)cnc3c(C)cc(S(=O)(=O)c4cccc(C(=O)N(C)C)c4)cc23)c1`, the Potency entry in assay [1], in [2], in assay [3], in assay [4], in assay [6] and in [5] was “inactive” throughout.
As for `CC(C)c1cc(-c2n[nH]c(=O)n2-c2ccc3c(ccn3C)c2)c(O)cc1O`, the Potency in assay [1] was 0.105 µM (active); in [2] it was 0.0662 µM (active); in [3] it was 0.0662 µM (active); in assay [4], 0.0526 µM (active); in [6], 0.0935 µM (active). Further, in assay [5], the Potency entry was “inactive”.
For the compound `Cc1nc(Nc2n[nH]c3c2CN(C(=O)N[C@H](CN(C)C)c2ccccc2)C3(C)C)c2sccc2n1`, the Potency in assay [1] is 3.32 µM (active); in [2] it was 1.32 µM (active); in assay [3], 2.64 µM (active); in [4] it was 7.43 µM (active); in [5], 13.2 µM (active). In assay [6], the Potency entry was “inactive”.
With `CN(C)Cc1c(C(=O)NCCOc2ccc(C(=O)NO)cc2)oc2ccccc12`, the Potency was 1.05 µM (active) in [1], 0.935 µM (active) in assay [2], 1.05 µM (active) in [3] and 0.833 µM (active) in assay [4]. In assay [5], the Potency result was “inactive”.
In the case of `CC(C)c1cnn2c(NCc3ccccc3)cc(N[C@@H](CO)[C@H](O)CO)nc12`, the Potency in assay [1] is 0.469 µM (active); in assay [2] it was 0.264 µM (active); in [3], 0.372 µM (active); in assay [4], 0.296 µM (active); in assay [5] it was 0.526 µM (active).
Take `Nc1ncnc2c1c(-c1cnc3[nH]ccc3c1)nn2C1CCCC1`: the Potency was 0.469 µM (active) in [1]; 0.662 µM (active) in assay [2]; 2.09 µM (active) in assay [3]; 1.05 µM (active) in [4]; 590 nM (active) and 2.06 µM (active) in assay [6]; 16.6 µM (active) in [5].
Consider `CN1CCN(Cc2ccc(NC(=O)Nc3ccc(Oc4cc(NC(=O)C5CC5)ncn4)cc3)cc2C(F)(F)F)CC1`, for which the Potency is 0.372 µM (active) in assay [1]; 0.132 µM (active) in assay [2]; 0.372 µM (active) in [3]; 0.296 µM (active) in assay [4]; 1.18 µM (active) in assay [5].
In the case of `Nc1ncnc2c1c(-c1cccc(OCc3ccccc3)c1)cn2C1CC(CN2CCCC2)C1` (stereo not given), the Potency was 23.5 µM (active) in [1], 5.26 µM (active) in assay [2], 16.6 µM (active) in [3] and 5.26 µM (active) in [4]. For the same compound, in [5], the Potency result is “inactive”.
With `O=C(CCCCCCNC(=O)c1cnc(N(c2ccccc2)c2ccccc2)nc1)NO`, the Potency is 5.9 µM (active) in assay [1], 5.9 µM (active) in assay [2], 4.18 µM (active) in [3] and 5.26 µM (active) in [4]. For the same compound, the Potency result in assay [5] is “inactive”.
On to `O=c1[nH]c(=O)n(C2CCCO2)cc1F` (stereo not given), for which the Potency entry in assay [2], in assay [3], in [4], in assay [8], in [9] and in assay [6] was “inactive” throughout. For the same compound, the Potency result in assay [5] is “inactive”. Further, the outcome in [7] was inactive.
For `CC(C)(C)NC(=O)[C@H]1CN(Cc2cccnc2)CCN1C[C@@H](O)C[C@@H](Cc1ccccc1)C(=O)N[C@H]1c2ccccc2C[C@H]1O`, the results for the Potency in assay [2], in [3] and in [4] were 1.18 µM (active), 4.18 µM (active) and 1.32 µM (active), respectively. Further, the Potency entry in assay [8] is “inactive”. Further, the compound was called inactive in assay [7].
On to `Cc1cn2c(-c3cn[nH]c3)cnc2c(Nc2ccc(C(=O)N3CCNCC3)cc2F)n1`, for which the Potency in [1] was 16.6 µM (active); in assay [2] it was 18.7 µM (active); in assay [3] it was 16.6 µM (active); in [4], 13.2 µM (active). Moreover, the Potency result in [6] and in assay [5] was “inactive” each time.
As for `CN1c2cc(O)c(N=NC(N)=O)cc2CC1S(=O)(=O)O` (stereo not given), the Potency result in assay [2], in assay [3], in assay [4], in [8], in assay [9] and in assay [6] was “inactive” in each case. Besides, in assay [5], the Potency entry is “inactive”. Further, in assay [7], the compound was classed as inactive.
As for `COc1cc2c(cc1-c1c(C)noc1C)ncc1[nH]c(=O)n([C@H](C)c3ccccn3)c12`, the Potency in [1] is 6.62 µM (active); in [2], 4.69 µM (active); in assay [3] it was 18.7 µM (active); in assay [4] it was 4.69 µM (active). Moreover, the Potency result in assay [5] is “inactive”.
For the compound `Cc1cc(N2CCOCC2)cc2[nH]c(-c3c(NC[C@@H](O)c4cccc(Cl)c4)cc[nH]c3=O)nc12`, the Potency in assay [1] is 0.118 µM (active); in assay [2] it was 0.59 µM (active); in assay [3] it was 20.9 µM (active); in [4], 1.87 µM (active); in assay [6], 14.8 µM (active) and 18.4 µM (active). In addition, the Potency result in assay [5] is “inactive”.

The record behind these values is PubChem BioAssay (NCATS).
